Data taken from PubChem BioAssay (NCATS).
Where “and” joins values, the source holds several entries; their conditions need not be identical. Equal values may be shown once. Records with an inconclusive call do not appear. Calls of active or inactive are those of the source. Unless noted, calls come from the whole dose curve; as a rule, active = well fitted curve in the direction sought with a large enough effect; inconclusive = small, poorly fitted or top-dose-only effect, or another doubt; inactive = no such curve, though single readings can be large; an effect the other way counts as inactive or inconclusive.

Legend:
[1] = molecular target: Cellular tumor antigen p53 (Homo sapiens) (UniProt P04637); assay: Primary qHTS for small molecule compounds that upregulate eGFP-tagged delta133p53alpha (in N-terminal) cells. (AID 2060322); settings: NCI-H358 eGFP-delta133p53alpha fluorescence, 24 h; activation: stronger effect = higher value;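 note: series mostly up to about 56 µM; 0% = DMSO vehicle and 100% = reference activator; nearly all actives have a fitted effect of over 75% in size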
Chain of Cellular tumor antigen p53 (Homo sapiens) (P04637 whole entry, looked up): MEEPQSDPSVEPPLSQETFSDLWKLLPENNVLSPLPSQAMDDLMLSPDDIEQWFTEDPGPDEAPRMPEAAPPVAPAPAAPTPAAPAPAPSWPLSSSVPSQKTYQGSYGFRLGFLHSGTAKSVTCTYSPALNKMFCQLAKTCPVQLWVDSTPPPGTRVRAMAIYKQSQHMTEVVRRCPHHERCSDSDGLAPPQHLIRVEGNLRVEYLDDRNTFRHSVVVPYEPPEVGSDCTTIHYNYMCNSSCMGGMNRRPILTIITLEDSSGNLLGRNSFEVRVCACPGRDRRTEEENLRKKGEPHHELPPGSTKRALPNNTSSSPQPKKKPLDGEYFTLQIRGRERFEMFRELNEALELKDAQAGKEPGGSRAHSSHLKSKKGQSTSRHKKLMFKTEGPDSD
In short: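 NCI-H358 cells pre-induced 24 h with 10 ng/ml doxycycline to express N-terminal eGFP-delta133p53alpha, then dosed 24 h at 37C without doxycycline; fixed, Hoechst-stained, GFP intensity by laser scanning cytometry, normalized to DMSO (0%) and 57.5 uM 5-azacytidine (100%).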

[2] = molecular target: Cellular tumor antigen p53 (Homo sapiens) (UniProt P04637); assay: Primary qHTS for small molecule compounds that upregulate eGFP-tagged delta133p53alpha (in C-terminal) cells. (AID 2060324);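 note: 0% = DMSO wells and 100% = 57.5 µM 5-azacytidine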
In short: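 In this qHTS, GFP-tagged delta133p53alpha levels are measured in fixed NCI-H358 cells after 24 h compound exposure at 37 °C. The cells are pre-induced with 100 ng/ml doxycycline, and signal is normalized to DMSO-treated wells as 0%.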

[3] = molecular target: Aldehyde dehydrogenase, mitochondrial (Homo sapiens) (UniProt P05091); assay: qHTS for Inhibitors of the Aldehyde Dehydrogenase Family (ALDH2) Validation screens (AID 2061302; active = well fitted inhibition curve with a large enough effect; title and protocol of this record describe different tests;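 note: plate controls were DMSO vehicle for no effect and maximal DPI positive control response for full effect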)
[4] = molecular target: Aldehyde dehydrogenase, mitochondrial (Homo sapiens) (UniProt P05091); assay: qHTS for Inhibitors of the Aldehyde Dehydrogenase Family (ALDH2) Primary screen (AID 2061308);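 note: plate controls were vehicle for no effect and reference inhibitor for full effect; nearly all actives have a fitted effect of over 55% in size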
[5] = molecular target: Retinaldehyde dehydrogenase 3 (Homo sapiens) (UniProt P47895); assay: qHTS for Inhibitors of the Aldehyde Dehydrogenase Family (ALDH1A3) Validation screen (AID 2061312); note: % is set by controls: 0 for no effect and ±100 for the full control effect; nearly all actives have a fitted effect of over 45% in size
[6] = molecular target: Retinaldehyde dehydrogenase 3 (Homo sapiens) (UniProt P47895); assay: qHTS for Inhibitors of the Aldehyde Dehydrogenase Family (ALDH1A3) Primary screen (AID 2061315);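 note: plate controls were DMSO vehicle for no effect and reference inhibitor for full effect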
[7] = BET inhibitor-based combinations targeting novel dependencies in MECOM-rearranged (r) AML: SET-2 cell line (AID 2202231); settings: SET-2 AML cells viability, CellTiter-Glo luminescence, 48 h; viability: stronger effect = lower value, series mostly up to about 46 µM;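 note: plate controls were DMSO treated cells for no effect and wells without cells for full effect; nearly all actives have a fitted effect of over 35% in size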
In short: (§1)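 Cells were plated at 500 per well and exposed to an 11-point dose series of each drug for 48 hr. Viability was measured by CellTiter-Glo luminescence, normalized to DMSO and empty-well controls, and summarized as AUC and per-cell-line Z-AUC.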

[8] = BET inhibitor-based combinations targeting novel dependencies in MECOM-rearranged (r) AML: OCI-AML3 cell line (AID 2202232); settings: Potency: OCI-AML3 viability;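 note: series mostly up to about 46 µM; plate controls were DMSO vehicle wells for no effect and wells without cells for full effect; nearly all actives have a fitted effect of over 35% in size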
In short: as §1

[9] = BET inhibitor-based combinations targeting novel dependencies in MECOM-rearranged (r) AML: MV-4-11 cell line (AID 2202233);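 note: plate controls were DMSO for no effect and blank wells for full effect; nearly all actives have a fitted effect of over 45% in size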
In short: (§2)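 Activity is given as area under the curve and as Z-AUC, mean-centred within each cell line. It comes from 11-point dose curves normalized to DMSO and empty wells. CellTiter-Glo luminescence was read after 48 hr drug exposure of 500 cells/well.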

[10] = BET inhibitor-based combinations targeting novel dependencies in MECOM-rearranged (r) AML: HNT-34 cell line (AID 2202234);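 note: plate controls were vehicle wells for no effect and cell-free wells for full effect; nearly all actives have a fitted effect of over 35% in size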
In short: as §2

[11] = BET inhibitor-based combinations targeting novel dependencies in MECOM-rearranged (r) AML: UCSD-AML1 cell line (AID 2202235);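 note: series mostly up to about 46 µM; plate controls were DMSO vehicle wells for no effect and blank wells for full effect; nearly all actives have a fitted effect of over 40% in size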
In short: as §2

[12] = BET inhibitor-based combinations targeting novel dependencies in MECOM-rearranged (r) AML: AML-191 cell line (AID 2202236;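 note: plate controls were vehicle wells for no effect and wells without cells for full effect; nearly all actives have a fitted effect of over 35% in size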)
In short: as §1

[13] = BET inhibitor-based combinations targeting novel dependencies in MECOM-rearranged (r) AML: AML-194 cell line (AID 2202237;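 note: plate controls were vehicle wells for no effect and wells without cells for full effect; nearly all actives have a fitted effect of over 40% in size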)
In short: as §1

c1cnc2cc3c(cc2n1)C1CNCC3C1
inactive: activation [1] -5.72% and -13.8% | Potency [2] | Potency [3] | Potency [4] | Potency [5] | Potency [6] | viability [7] 106% | Potency [8] | Potency [9] | Potency [10] | Potency [11] | Potency [12] | Potency [13]

Cc1nn(-c2ccccc2)c(C)c1/C=N/N1CCN(Cc2ccccc2)CC1
inactive: activation [1] -13.7% and -4.24% | Potency [2] | Potency [3] | Potency [4] | Potency [5] | Potency [6]

COCCOc1cc2nc[nH]c(=O)c2cc1OCCOC
inactive: activation [1] -30.8% | Potency [2] | Potency [3] | Potency [5]

COc1cc(C(O)CO)ccc1O (centres undefined)
inactive: activation [1] -14% | Potency [2] | Potency [3] | Potency [5]

O=C(O)CNC(=O)C(CS)Cc1ccccc1 (centres undefined)
inactive: activation [1] -14.4% | Potency [2] | Potency [3] | Potency [5]

O=C(O)CN(CCN(CC(=O)O)CC(=O)O)CCN(CC(=O)O)CC(=O)O
inactive: activation [1] -33.2% | Potency [2] | Potency [3] | Potency [5]

CC(CN(C)C)CN1c2ccccc2CCc2ccccc21 (centres undefined)
inactive: activation [1] -10% and -21.6% | Potency [2] | Potency [3] | Potency [5]

O=C(Nc1ccncc1)c1cc([N+](=O)[O-])ccc1Cl
inactive: activation [1] 6.63% | Potency [2] | Potency [3] | Potency [5]

CCn1c(=O)[nH]c2cc(Cl)c(Cl)cc21
inactive: activation [1] -55.4% | Potency [2] | Potency [3] | Potency [5]

CN(C)CCN(Cc1cccs1)c1ccccn1
inactive: activation [1] -15.3% and -8.14% | Potency [2] | Potency [3] | Potency [5]

C#CCn1c(=O)c2c(ncn2C)n(C)c1=O
inactive: activation [1] -14.7% | Potency [2] | Potency [3] | Potency [5]

NC(=O)CNCCC(c1ccccc1)c1ccccc1
inactive: activation [1] -18.2% | Potency [2] | Potency [3] | Potency [5]

FC(F)(F)c1ccccc1-n1ccnc1
inactive: activation [1] 8.47% and -16.2% | Potency [2] | Potency [3] | Potency [5]

O=c1[nH]c2cc(Cl)ccc2c(O)c1-c1ccc(Oc2ccccc2)cc1
inactive: activation [1] 23.6% | Potency [2] | Potency [3] | Potency [5]

COc1cc([C@@H]2c3cc4c(cc3[C@H](O)C3COC(=O)[C@@H]32)OCO4)cc(OC)c1OC (some centres undefined)
inactive: activation [1] -47.3% | Potency [2] | Potency [3] | Potency [5]

NC(=O)c1cn(Cc2c(F)cccc2F)nn1
inactive: activation [1] -12.6% and -6.02% | Potency [2] | Potency [3] | Potency [5]

CC(=O)c1ccc(S(=O)(=O)NC(=O)NC2CCCCC2)cc1
inactive: activation [1] 3.35% and -2.1% | Potency [2] | Potency [3] | Potency [5]

COc1ccc(-c2cc(=O)c3c(O)c(OC)c(OC)cc3o2)cc1O
inactive: activation [1] 37.1% | Potency [2] | Potency [3] | Potency [5]

CC(C)Cc1ccc([C@H](C)C(=O)O)cc1
inactive: activation [1] -12.1% | Potency [2] | Potency [3] | Potency [5]

Nc1c2c(nc3ccccc13)CCCC2O (centres undefined)
inactive: activation [1] 7.34% and -16.8% | Potency [2] | Potency [3] | Potency [5]

Nc1ccn([C@H]2CC[C@@H](CO)O2)c(=O)n1
inactive: activation [1] 32.8% and -1.67% and -29% | Potency [2] | Potency [3] | Potency [5]

CCCCCCCCCCC(C)(C)C(=O)Nc1c(OC)cc(OC)cc1OC
inactive: activation [1] -40.6% | Potency [2] | Potency [3] | Potency [5]

Fc1ccc(CN(C2=NCCN2)c2c(Cl)cccc2Cl)cc1
inactive: activation [1] -28.1% | Potency [2] | Potency [3] | Potency [5]

CCn1ccnc1CC1COc2ccccc2O1 (centres undefined)
inactive: activation [1] -21.8% and 27.7% | Potency [2] | Potency [3] | Potency [5]

COC(=O)[C@H](NC(=O)c1cc(-c2ccccc2)nc2ccccc12)c1ccccc1
inactive: activation [1] 6.75% | Potency [2] | Potency [3] | Potency [5]

O[Si](CCCN1CCCCC1)(c1ccc(F)cc1)C1CCCCC1 (centres undefined)
inactive: activation [1] -77.2% | Potency [2] | Potency [3] | Potency [5]

CNCCC(Oc1ccccc1OC)c1ccccc1 (centres undefined)
inactive: activation [1] -3.68% | Potency [2] | Potency [3] | Potency [5]

CO[C@@]1(NC(=O)CSCC#N)C(=O)N2C(C(=O)O)=C(CSc3nnnn3C)CS[C@@H]21
inactive: activation [1] 11.9% and 5.62% | Potency [2] | Potency [3] | Potency [5]

Nc1nc(N)c2nc(-c3ccccc3)c(N)nc2n1
inactive: activation [1] -26.6% and -1.16% | Potency [2] | Potency [3] | Potency [5]

CC(C)(C)NCC(O)c1cc(O)cc(O)c1 (centres undefined)
inactive: activation [1] 2.51% and 8.65% | Potency [2] | Potency [3] | Potency [5]

C[C@H](Cc1ccccc1)Nc1ncnc2c1ncn2[C@@H]1O[C@H](CO)[C@@H](O)[C@H]1O
inactive: activation [1] -29.5% | Potency [2] | Potency [3] | Potency [5]

CC[C@H]1OC(=O)[C@H](C)C(O[C@H]2C[C@@](C)(OC)[C@@H](O)[C@H](C)O2)[C@H](C)[C@@H](OC2O[C@H](C)C[C@H](N(C)C)[C@H]2O)[C@](C)(O)C[C@@H](C)CN(C)[C@H](C)[C@@H](O)[C@]1(C)O (some centres undefined)
inactive: activation [1] -28.2% | Potency [2] | Potency [3] | Potency [5]
